Experimental data from PubChem BioAssay.
For part of these data: Measured potencies and affinities stand elsewhere. The source made the active and inactive calls.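 The calls were made as follows, unless noted: active = calcium signal ratio cut to more than 3 SD under the fully stimulated control mean yet still positive, in both repeats and the primary screen; inactive = the rest.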

Assays:
[1] = system: TRPC4 beta (transient receptor potential cation channel C4), mouse; experiment: activators of mouse TRPC4 channel, confirmation, cell-based, Fluo4 calcium, HEK293 TRPC4beta/mu-opioid, duplicates, 10 µM (AID 2426;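 active = fluorescence ratio normalized to control raised more than 50% in primary screen plus both repeat runs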); details: Fluo4 calcium fluorescence, at 10 µM; stronger effect = higher value
[2] = system: transient receptor potential cation channel C4 beta (TRPC4), mouse; experiment: activators of mouse TRPC4 channel, confirmation, cell-based, second round, Fluo4, HEK293 TRPC4beta/mu-opioid, 1 µM (AID 2461;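 active = primary screen active and over 50% activation in each of two duplicate runs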); details: Fluo4 calcium fluorescence, at 1 µM; stronger effect = higher value
[3] = system: TRPC4 (transient receptor potential cation channel C4 beta), mouse; experiment: positive allosteric modulators of mouse TRPC4, confirmation, cell-based, second round, Fluo-4, HEK293 TRPC4beta/mu-opioid, 1 µM (AID 2554;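 active = primary screen hit whose fluorescence ratio, in both repeats, exceeds the weak agonist control mean by 3 SD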); details: DAMGO EC20, Fluo-4 calcium flux, at 1 µM; stronger effect = higher value
[4] = system: TRPC4 beta (transient receptor potential cation channel C4), mouse; experiment: positive allosteric modulators of mouse TRPC4, confirmation, cell-based, Fluo-4, HEK293 TRPC4beta/mu-opioid (AID 2555;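 active = primary screen hit whose calcium fluorescence ratio, in both repeats, exceeds the weak agonist control mean by 3 SD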); details: DAMGO EC20, Fluo-4 calcium flux, at 10 µM; stronger effect = higher value
[5] = biological target: Short transient receptor potential channel 4 (Mus musculus) (UniProt Q9QUQ5); experiment: inhibitors of mouse TRPC4 channel, confirmation, cell-based, Fluo4, HEK293 TRPC4beta/mu-opioid (AID 2636;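 active = calcium signal cut by more than 3 SD below the full-agonist control yet still positive, in both repeats and the earlier primary screen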); details: DAMGO, Fluo4 calcium flux, at 10 µM; stronger effect = higher value
Chain of Short transient receptor potential channel 4 (Mus musculus) (Q9QUQ5 whole entry, looked up): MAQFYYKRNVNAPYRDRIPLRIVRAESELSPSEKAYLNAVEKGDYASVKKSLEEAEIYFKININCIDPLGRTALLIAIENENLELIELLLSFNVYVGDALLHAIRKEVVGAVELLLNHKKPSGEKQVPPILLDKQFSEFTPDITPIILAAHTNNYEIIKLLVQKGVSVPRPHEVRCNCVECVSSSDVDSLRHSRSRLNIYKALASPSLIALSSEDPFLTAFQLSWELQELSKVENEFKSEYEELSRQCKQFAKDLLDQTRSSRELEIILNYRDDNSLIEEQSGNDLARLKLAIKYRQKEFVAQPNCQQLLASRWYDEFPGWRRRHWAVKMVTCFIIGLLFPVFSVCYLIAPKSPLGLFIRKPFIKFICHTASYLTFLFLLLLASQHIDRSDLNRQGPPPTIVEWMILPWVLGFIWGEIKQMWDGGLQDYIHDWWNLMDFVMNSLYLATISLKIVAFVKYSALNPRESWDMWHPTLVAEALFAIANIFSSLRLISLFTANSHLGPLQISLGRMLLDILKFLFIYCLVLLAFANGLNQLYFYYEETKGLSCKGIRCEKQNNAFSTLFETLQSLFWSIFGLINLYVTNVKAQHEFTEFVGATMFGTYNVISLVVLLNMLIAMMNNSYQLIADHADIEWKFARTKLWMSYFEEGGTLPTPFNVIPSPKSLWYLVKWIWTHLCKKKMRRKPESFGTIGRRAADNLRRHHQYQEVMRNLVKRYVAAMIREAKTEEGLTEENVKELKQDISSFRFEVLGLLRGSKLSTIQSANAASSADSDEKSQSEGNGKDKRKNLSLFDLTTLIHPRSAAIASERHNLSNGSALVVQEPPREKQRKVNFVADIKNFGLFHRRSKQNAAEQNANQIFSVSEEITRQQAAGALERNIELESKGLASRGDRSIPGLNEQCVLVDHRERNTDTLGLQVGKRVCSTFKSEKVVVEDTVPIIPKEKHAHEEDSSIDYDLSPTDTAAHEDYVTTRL

[6] = biological target: Short transient receptor potential channel 4 (Mus musculus) (UniProt Q9QUQ5); experiment: inhibitors of mouse TRPC4 channel, confirmation, cell-based, second round, Fluo4, HEK293 TRPC4beta/mu-opioid, 1 µM (AID 2637); details: Fluo4 calcium flux, DAMGO, at 1 µM; stronger effect = higher value;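 as to inhibition: percent of integrated ratio relative to wells lacking test compound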
[7] = biological target: Short transient receptor potential channel 4 (Mus musculus) (UniProt Q9QUQ5); experiment: mouse TRPC4 channel activators, dose response, cell-based, HEK293 TRPC4/mu-opioid, Fluo-4 calcium (AID 434937;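 active = primary screen activator hit with a dose response curve and TRPC4 channel activation at any tested dose; inactive = no activation, no dose response, or not a primary hit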)
[8] = biological target: Short transient receptor potential channel 4 (Mus musculus) (UniProt Q9QUQ5); experiment: TRPC4 positive allosteric modulators, dose response, cell-based, HEK293 TRPC4/mu-opioid, Fluo-4 calcium, EC20 DAMGO (AID 434941;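 active = earlier screen potentiator hit that boosts the TRPC4 ion channel at some dose, with a dose response; inactive = no potentiation, no dose response, or not a prior hit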;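 also: calcium entry triggered by an EC20 dose of DAMGO at the co-expressed mu-opioid receptor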)
[9] = biological target: Short transient receptor potential channel 4 (Mus musculus) (UniProt Q9QUQ5); experiment: mouse TRPC4 channel inhibitors, dose response, cell-based, HEK293 TRPC4/mu-opioid, Fluo-4 calcium (AID 434942;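 active = primary screen inhibitor hit that blocks the TRPC4 channel at some tested dose, yielding a dose curve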)
[10] = biological target: Short transient receptor potential channel 6 (Mus musculus) (UniProt Q61143); experiment: inhibition of mouse TRPC6 channel, confirmation, selectivity assay for TRPC4 inhibitor project, cell-based, HEK293, membrane potential dye, duplicate (AID 434948;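 active = active in primary screen and both duplicates, each dropping signal beyond three positive-control SD with fluorescence still positive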); details: HEK293 TRPC6, membrane potential dye fluorescence, at 10 µM, stimulated with maximal-effect acetylcholine; stronger effect = higher value
Chain of Short transient receptor potential channel 6 (Mus musculus) (Q61143 whole entry, looked up): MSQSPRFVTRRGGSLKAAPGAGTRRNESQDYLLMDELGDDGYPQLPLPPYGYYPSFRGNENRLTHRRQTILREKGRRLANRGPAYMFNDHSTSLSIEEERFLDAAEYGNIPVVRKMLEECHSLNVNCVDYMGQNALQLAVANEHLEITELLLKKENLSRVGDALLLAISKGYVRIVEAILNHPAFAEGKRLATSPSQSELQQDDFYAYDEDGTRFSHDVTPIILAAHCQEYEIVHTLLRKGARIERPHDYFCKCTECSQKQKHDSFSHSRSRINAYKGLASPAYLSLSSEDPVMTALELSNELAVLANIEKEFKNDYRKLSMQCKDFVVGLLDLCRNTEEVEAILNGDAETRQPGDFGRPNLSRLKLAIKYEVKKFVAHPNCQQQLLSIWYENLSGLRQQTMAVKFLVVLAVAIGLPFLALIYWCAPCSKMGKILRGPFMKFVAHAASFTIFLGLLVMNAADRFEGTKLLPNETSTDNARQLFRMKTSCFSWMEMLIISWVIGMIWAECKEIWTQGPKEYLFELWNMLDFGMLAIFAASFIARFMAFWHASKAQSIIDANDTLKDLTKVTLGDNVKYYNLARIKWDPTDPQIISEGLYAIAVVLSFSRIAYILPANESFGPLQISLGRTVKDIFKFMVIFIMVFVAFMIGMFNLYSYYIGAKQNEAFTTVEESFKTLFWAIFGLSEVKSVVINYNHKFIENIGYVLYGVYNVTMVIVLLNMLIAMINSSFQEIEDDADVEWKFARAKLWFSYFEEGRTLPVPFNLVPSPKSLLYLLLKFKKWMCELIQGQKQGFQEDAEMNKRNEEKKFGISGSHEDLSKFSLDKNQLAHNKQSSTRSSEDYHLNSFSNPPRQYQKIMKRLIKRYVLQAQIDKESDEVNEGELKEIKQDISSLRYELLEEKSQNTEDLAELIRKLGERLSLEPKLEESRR

[11] = biological target: Short transient receptor potential channel 6 (Mus musculus) (UniProt Q61143); experiment: activation of mouse TRPC6 channel, confirmation, selectivity assay for TRPC4 activator project, cell-based, HEK293, membrane potential dye, duplicate (AID 434950;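 active = membrane potential signal rise above negative control mean plus 3 SD in both duplicates, also active in the earlier TRPC4 screen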); details: HEK293 TRPC6, membrane potential fluorescence, at 10 µM; stronger effect = higher value
[12] = biological target: Short transient receptor potential channel 6 (Mus musculus) (UniProt Q61143); experiment: TRPC6 potentiation by TRPC4 potentiator hits, confirmation, selectivity assay for TRPC4 potentiator project, HEK293 cells, membrane potential dye, duplicate (AID 434952;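 active = compound raising the membrane signal above positive-control mean plus 3 SD in both repeats, and a primary screen hit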); details: HEK293 TRPC6, membrane potential dye fluorescence, at 10 µM, maximal acetylcholine added after compound; stronger effect = higher value
[13] = biological target: Short transient receptor potential channel 4 (Mus musculus) (UniProt Q9QUQ5); experiment: calcium flux activators in TRPC4/5HT1a cells, counter-screen for TRPC4 activator project, cell-based, second counter screen, HEK293 TRPC4/5HT1a, Fluo-4 (AID 434977;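 active = calcium signal rise above buffer-control mean plus 5 SD in both duplicates, and also a hit in the primary screen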); details: Fluo-4 calcium flux, at 10 µM; stronger effect = higher value
[14] = calcium flux inhibitors in TRPC4/5HT1a cells, confirmation, counter-screen for TRPC4 inhibitor project, cell-based, second counter screen, HEK293 TRPC4/5HT1a, Fluo-4 (AID 434978;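 active = primary screen active whose calcium signal fell more than 3 SD beyond the full-serotonin control mean in both duplicate plates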;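 also: serotonin given first at submaximal then at maximal dose after compound preincubation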); details: Fluo-4 calcium flux, at 10 µM, serotonin added to trigger calcium flux; stronger effect = higher value
[15] = system: TRPC4 (mouse), co-expressed with 5HT1a in HEK293; experiment: calcium flux potentiators in TRPC4/5HT1a cells, confirmation, counter-screen for TRPC4 potentiator project, cell-based, second counter screen, HEK293 TRPC4/5HT1a, Fluo-4 (AID 434979;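 active = signal rise over 3 SD above mean of control wells given weak agonist, in both repeats and first screen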); details: Fluo-4 calcium flux, at 10 µM, serotonin added at its EC20 dose; stronger effect = higher value
[16] = calcium flux activation in mu-opioid HEK293 cells, confirmation, counter-screen for TRPC4 activator project, cell-based, HEK293 mu-opioid receptor line (AID 449723;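 active = hit in primary screen, with calcium signal over 5 SD above buffer well mean in both duplicates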;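 also: counter screen cells carry the mu-opioid receptor alone and lack TRPC4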); details: Fluo-4 calcium fluorescence, at 10 µM; stronger effect = higher value
[17] = calcium flux enhancement in mu-opioid HEK293 cells, confirmation, counter-screen for TRPC4 allosteric potentiator project, cell-based, HEK293 mu-opioid receptor line (AID 449724;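 active = calcium signal rise more than 3 SD above the low-dose agonist control mean, in both duplicate plates and the primary screen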); details: Fluo-4 calcium flux, at 10 µM, compound added before EC20 DAMGO stimulus; stronger effect = higher value

CC(=O)C1=C(O)C(=O)N(Cc2ccco2)C1c1ccc2c(c1)OCO2 (stereo not given)
active: inhibition [5] 94% | inhibition [6] 47%
inactive: outcome [1] | outcome [2] | outcome [3] | outcome [4] | outcome [7] | outcome [8] | outcome [9] | outcome [10] | outcome [11] | outcome [12] | outcome [13] | outcome [14] | outcome [15] | outcome [16] | outcome [17]

Cc1ccc(S(=O)(=O)NC(C(=O)Oc2cc3oc(=O)cc(C)c3cc2Cl)C(C)C)cc1 (stereo not given)
inactive: outcome [1] | outcome [2] | outcome [3] | outcome [4] | outcome [5] | outcome [6] | outcome [7] | outcome [8] | outcome [9] | outcome [10] | outcome [11] | outcome [12] | outcome [13] | outcome [14] | outcome [15] | outcome [16] | outcome [17]

CC1=C(C(=O)NCCN2CCN(C)CC2)C2(CCC(C)CC2)OC1=O (stereo not given)
inactive: outcome [1] | outcome [2] | outcome [3] | outcome [4] | outcome [5] | outcome [6] | outcome [7] | outcome [8] | outcome [9] | outcome [10] | outcome [11] | outcome [12] | outcome [13] | outcome [14] | outcome [15] | outcome [16] | outcome [17]

CC(OC(=O)Cn1cnc2c1c(=O)n(C)c(=O)n2C)C(=O)Nc1ccc(Cl)cc1 (stereo not given)
inactive: outcome [1] | outcome [2] | outcome [3] | outcome [4] | outcome [5] | outcome [6] | outcome [7] | outcome [8] | outcome [9] | outcome [10] | outcome [11] | outcome [12] | outcome [13] | outcome [14] | outcome [15] | outcome [16] | outcome [17]

O=[N+]([O-])c1ccc(N2CCCC2)nc1N1CCCC1
inactive: outcome [1] | outcome [2] | outcome [3] | outcome [4] | outcome [5] | outcome [6] | outcome [7] | outcome [8] | outcome [9] | outcome [10] | outcome [11] | outcome [12] | outcome [13] | outcome [14] | outcome [15] | outcome [16] | outcome [17]

CCCCN(C)CCNC(=O)c1ccc(Cn2c(=S)[nH]c3ccc(Br)cc3c2=O)cc1
active: potentiation [4] 16% | potentiation [15] 33.5%
inactive: outcome [1] | outcome [2] | outcome [3] | outcome [5] | outcome [6] | outcome [7] | outcome [8] | outcome [9] | outcome [10] | outcome [11] | outcome [12] | outcome [13] | outcome [14] | outcome [16] | outcome [17]

CCOc1ccc2ccccc2c1/C=N/NC(=O)c1cc(C)[nH]n1
inactive: outcome [1] | outcome [2] | outcome [3] | outcome [4] | outcome [5] | outcome [6] | outcome [7] | outcome [8] | outcome [9] | outcome [10] | outcome [11] | outcome [12] | outcome [13] | outcome [14] | outcome [15] | outcome [16] | outcome [17]

NC(N)=NN=C1CCC(c2ccccc2)CC1 (stereo not given)
inactive: outcome [1] | outcome [2] | outcome [3] | outcome [4] | outcome [5] | outcome [6] | outcome [7] | outcome [8] | outcome [9] | outcome [10] | outcome [11] | outcome [12] | outcome [13] | outcome [14] | outcome [15] | outcome [16] | outcome [17]

Cc1ccc(S(=O)(=O)NC(=O)N2CCN(Cc3c(F)cccc3Cl)CC2)cc1
active: potentiation [15] 15.3%
inactive: outcome [1] | outcome [2] | outcome [3] | outcome [4] | outcome [5] | outcome [6] | outcome [7] | outcome [8] | outcome [9] | outcome [10] | outcome [11] | outcome [12] | outcome [13] | outcome [14] | outcome [16] | outcome [17]

CCN(CC)CCOC(=O)c1cccc(Br)c1
inactive: outcome [1] | outcome [2] | outcome [5] | outcome [6] | outcome [7] | outcome [8] | outcome [9] | outcome [10] | outcome [11] | outcome [12] | outcome [13] | outcome [14] | outcome [16] | outcome [17]
active: potentiation [3] 14% | potentiation [4] 12% | potentiation [15] 8.39%

O=c1[nH][nH]c(-c2ccccc2)c1C=Nc1ccc(F)cc1F
inactive: outcome [1] | outcome [2] | outcome [3] | outcome [5] | outcome [6] | outcome [7] | outcome [8] | outcome [9] | outcome [10] | outcome [11] | outcome [12] | outcome [13] | outcome [14] | outcome [16] | outcome [17]
active: potentiation [4] 119% | potentiation [15] 86%

O=C(NCCc1ccccc1)c1cnc2ccccc2n1
inactive: outcome [1] | outcome [2] | outcome [3] | outcome [5] | outcome [6] | outcome [7] | outcome [8] | outcome [9] | outcome [10] | outcome [11] | outcome [12] | outcome [13] | outcome [14] | outcome [16] | outcome [17]
active: potentiation [4] 19% | potentiation [15] 27.4%

O=C(CN1CCCC1)N1c2ccccc2Sc2ccc(C(F)(F)F)cc21
inactive: outcome [1] | outcome [2] | outcome [3] | outcome [4] | outcome [5] | outcome [6] | outcome [7] | outcome [8] | outcome [9] | outcome [10] | outcome [11] | outcome [12] | outcome [13] | outcome [14] | outcome [15] | outcome [16] | outcome [17]

Cc1[nH]nc(Nc2ccccc2)c1[N+](=O)[O-]
active: potentiation [15] 20.8%
inactive: outcome [1] | outcome [2] | outcome [3] | outcome [4] | outcome [5] | outcome [6] | outcome [7] | outcome [8] | outcome [9] | outcome [10] | outcome [11] | outcome [12] | outcome [13] | outcome [14] | outcome [16] | outcome [17]

CCN1CCN(c2c(Cl)cccc2NC(=O)c2cc3ccccc3o2)CC1
active: potentiation [15] 7.29%
inactive: outcome [1] | outcome [2] | outcome [3] | outcome [4] | outcome [5] | outcome [6] | outcome [7] | outcome [8] | outcome [9] | outcome [10] | outcome [11] | outcome [12] | outcome [13] | outcome [14] | outcome [16] | outcome [17]
